# Reference: the supplement of paper PMC6555819
# System: RARg homodimer (NR concentration 270 nM)
# Assay: PBM binding z-score (relative to random genomic background probes); higher = stronger binding; sequences stand for … in GC…GCGATTGACAGCGTAGAATGAAGG
# Summary of the method: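 Custom Agilent 4×180K protein-binding microarrays carried double-stranded probes. Their 34-nt variable regions held direct-repeat seeds, single-nucleotide variants, half-site ablations and random human genomic background sequences. Arrays were incubated 1 h with ligand-free nuclear receptor dimers in PBS pH 7.4, 2% milk, 0.02% Triton X-100, 1 mM DTT, 0.2 mg/mL BSA and 0.4 mg/ml salmon testes DNA. Antibodies against each partner (one per run) detected binding, and scanned fluorescence was regression-normalized. Binding z-scores use random background probes as reference.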
row,Sequence,PBM binding z-score
1,ATATGTAGGTTTCATCCGGGTCATTCAGGCTATG,0.901
2,CCTACTGGGTCAAGGTCATTGATCAGTCAAAGCA,5.74
3,AGTCAAAGTTAACTAGGTAACGTAAGATTCAGCT,0.566
4,CCTACTGGGCCATTTAGAGGTCATTGATCATATG,2.72
5,CCTTACGGCTCACTGACAGGTTATAGCATTTGGA,0.301
6,CCTAGCAGGCCAACCTGGGTCACTCAAGGCTTGA,2.02
7,GCATATAGGTAATACAATGTGAAAGTCCGATTGT,0.478
8,ATCTAAAGGTCGAGGTGAGTATAGAGAAAGGGAA,4.69
9,ATCTCTAGGTAAAGATAATTCAGTGAATGCAAAT,0.648
10,ATCGAAAGGTCGACGAGGTGAGCATACACCGTTT,4.53
11,ATCCCTAGGTAAAAGTTCAGTGAATCCCGAGGAT,1.73
12,CGTCCAAGGTCAGCAGGTCAGTGAAAGCGACGTG,6.64
13,CCTGCTGGGCCATCAGGTCATTGATATCAACGTT,2.01
14,GCAGATAGGTAATACAAGGTGAAAGTCCGATTGT,0.471
15,TCTCGGAGGACACGAAAGGTCAGGGCTCGACATC,5.69
16,CGAACTTGGTCATCCAGGACAGTGAATACATTGA,1.24
17,TCATATAGGTCAAGGTGAAAGTCGAACGATATGA,5.43
18,TCATATAGGTAAACAGGTGAAAATCCGTAAGTTA,0.551
19,ACAAGTTGGTCAGCTGAGGTCACACACAATTCGG,3.99
20,CCTACTGGGCCATCAGGACATTGATATCAACGTT,0.554
21,TCTATTAGTTGAGTAGGGCAACCGAAACAGCGGA,0.294
22,CGAACGAGGGCATGAGATGATAGCAAATGCCGAT,1.64
